These results are taken from PubChem BioAssay.

Results filed as inconclusive are left out. The source made the active and inactive calls. Unless noted, no cut-off is given here; in the data, nearly all actives have AC50 up to about 30 µM.

Test [1] in a line: growth inhibition of DIPG glioma cells, dose response, cell-based, SU-DIPG-XIII, MIPE4.0, CellTiter-Glo, qHTS (AID 1347061; cut-off not given, nearly all actives have AC50 up to about 37 µM;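 note: cells exposed to compound for 48 hours before readout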). The conditions noted are these: SU-DIPG-XIII viability, CellTiter-Glo ATP luminescence.
The nature of test [2]: growth inhibition of DIPG glioma cells, dose response, cell-based, JHH-DIPG-1, MIPE4.0, CellTiter-Glo, qHTS (AID 1347062; cut-off not given, nearly all actives have AC50 up to about 27 µM;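 for AC50: cells exposed to compound for two days before readout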). The conditions noted are these: JHH-DIPG-1 viability, CellTiter-Glo ATP luminescence.
Test [3] can be described thus: growth inhibition of DIPG glioma cells, dose response, cell-based, SU-DIPG-IV, MIPE4.0, CellTiter-Glo, qHTS (AID 1347063).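 Note: compound exposure lasted 48 hours before the viability readout.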 The conditions noted are these: SU-DIPG-IV viability, CellTiter-Glo ATP luminescence.
Test [4] in a line: SU-DIPG-VI glioma cell viability, MIPE4.0 library, CellTiter-Glo luminescence, qHTS (AID 1347066).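 Note: cells exposed to compound for 48 hours before readout.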 To be noted: CellTiter-Glo ATP luminescence. For orientation: In ATP-based viability assays light output follows the ATP content of the culture.
Test [5] can be described thus: viability loss in pontine glioma line – cell-based, SU-DIPG-XXV, MIPE5.0, CellTiter-Glo, qHTS, dose response (AID 1347065; cut-off not given, nearly all actives have AC50 up to about 26 µM;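 note: cells exposed to compound for 48 hours before ATP readout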). The conditions noted are these: CellTiter-Glo ATP luminescence.
Test [6] in a line: JHH-DIPG-1 glioma cell viability, MIPE5.0 library, CellTiter-Glo luminescence, qHTS (AID 1347067; cut-off not given, nearly all actives have AC50 up to about 26 µM;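 note: cells exposed to compound for 48 hours before readout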). To be noted: JHH-DIPG-1 glioma viability, CellTiter-Glo ATP luminescence.
Test [7] is described as follows: SU-DIPG-XXV glioma cell viability, MIPE5.0 library, qHTS (AID 1347068; cut-off not given, nearly all actives have IC50 up to about 30 µM). In general terms: In qHTS, concentration-response curves come from the screen itself.
The nature of test [8]: sensitizers of A549 cells to miR-34 induction, primary screen, imaging, A549 dox-inducible miR-34, nuclei and caspase counts (AID 1347080;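 active = compounds whose cell count with miR-34 switched on is under 0.7 times the count with it off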). The conditions noted are these: A549 miR-34 inducible, Hoechst nuclei count, 48 h.
A short description of test [9]: LFS_MB_P medulloblastoma growth inhibition, cell-based, chromothripsis tumors, cisplatin or BGB combos (AID 1671449; in the data active = inhibition above about 80%;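 note: cells exposed for 96 hours; 0% = vehicle DMSO and 100% = killing by high DMSO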). To be noted: LFS_MB_P medulloblastoma cells.
Test [10] can be described thus: HDN33 neuroblastoma growth inhibition, cell-based, chromothripsis tumors, cisplatin or BGB combos (AID 1671450; in the data active = inhibition above about 80%;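 note: cells exposed to compound for four days; 0% = vehicle DMSO and 100% = cell killing by high DMSO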). To be noted: HDN33 neuroblastoma cells, stronger effect = higher value.
The nature of test [11]: ICB984 medulloblastoma cell growth inhibition, synergistic combos for chromothripsis tumors, cisplatin or BGB combos (AID 1671451; call rule not given here;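 note: cells exposed for 96 hours before readout; 0% = vehicle DMSO and 100% = killing by high DMSO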). To be noted: ICB984 medulloblastoma cells, drug combinations, stronger effect = higher value.
Test [12] is described as follows: LFS_MB_1R medulloblastoma cell growth inhibition, synergistic combos for chromothripsis tumors, cisplatin or BGB combos (AID 1671452; in the data active = inhibition above about 80%;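 note: cells exposed for 96 hours before readout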). To be noted: LFS_MB_1R medulloblastoma cells, stronger effect = higher value.
Test [13] in a line: HTB85 osteosarcoma cell growth inhibition, synergistic combos for chromothripsis tumors, BGB or cisplatin IC20 combos (AID 1671453; in the data active = inhibition above about 80%;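 note: cells exposed for 96 hours before readout; 0% = vehicle DMSO and 100% = high DMSO killing control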). The conditions noted are these: HTB85 osteosarcoma cells, drug combinations, stronger effect = higher value.
The nature of test [14]: MDA-MB-436 breast carcinoma cell growth inhibition, synergistic combos for chromothripsis tumors, BGB or cisplatin combos (AID 1671458; call rule not given here;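 note: cells exposed for 96 hours; 0% = vehicle DMSO and 100% = killing by high DMSO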). To be noted: MDA-MB-436 breast carcinoma growth inhibition, drug combinations, stronger effect = higher value.
Test [15] is described as follows: growth inhibition of BT084 medulloblastoma cells, cell-based, ICGC_MB145, cisplatin and BGB IC40 combos (AID 1671461; in the data active = inhibition above about 80%;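 note: cells exposed to drugs for 96 hours; 0% = vehicle DMSO and 100% = high DMSO full killing control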). To be noted: drug combinations, stronger effect = higher value.
Test [16] is described as follows: growth inhibition of RCMB18 medulloblastoma cells, cell-based, cisplatin and BGB IC40 combos (AID 1671462; in the data active = inhibition above about 80%;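 note: cells exposed to compound for four days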). To be noted: stronger effect = higher value.
A short description of test [17]: growth inhibition of CRL1545 osteosarcoma cells, cell-based, cisplatin and BGB IC20 combos (AID 1671464; in the data active = inhibition above about 80%;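 note: cells exposed to compound for 96 hours before readout; 0% = vehicle DMSO and 100% = high DMSO killing control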). The conditions noted are these: stronger effect = higher value.
The mark [18] stands for this setting: measured here: combination with BGB IC40, at 0.05 µM.
Setting [19] is: measured here: with BGB IC20 combination, at 0.5 µM.
The mark [20] stands for this setting: measured here: with cisplatin IC20 combination, at 0.5 µM.
Where [21] appears, read: measured here: combination with cisplatin, at 0.5 µM.

As for `CCN1C[C@H](C)n2c(c(O)c3c(=O)n(Cc4ccc(F)c(Cl)c4)nc(C(=O)NC)c32)C1=O`, the call in [1], in [2], in test [3] and in test [4] was inactive.

The term AC50 denotes the concentration giving half of the maximal activity seen. Consider `C=C1/C(=C\C=C2/CCC[C@]3(C)[C@@H]([C@H](C)/C=C/[C@H](C)C(C)C)CC[C@@H]23)C[C@@H](O)C[C@@H]1O`, for which the AC50 in [1] is 8.33 µM (active); in test [2] it was 0.418 µM (active); in [3], 5.9 µM (active); in test [5], 18.6 µM (active); in [4] it was 23.5 µM (active); in test [6], 26.3 µM (active). Besides, in test [7], the molecule was classed as inactive.

In the case of `CC(C)(C)COc1ccc(-n2cc(C(=O)O)cn2)cc1C#N`, the outcome in test [1], in [2], in test [3], in test [5], in test [4] and in [7] was inactive.

Turning to `CNc1ccc(C(=O)Oc2cc(ON[N+](=O)N(C)C)c([N+](=O)[O-])cc2C#N)cc1`, the result in test [1], in [2], in test [3] and in [4] was inactive.

`COc1ccc(CC2SC(=O)NC2=O)cc1C(=O)NCc1ccc(C(F)(F)F)cc1` (stereo not drawn): the call in test [1], in [2], in test [3], in test [5], in test [4] and in test [6] was inactive. Further, the call in test [7] was inactive.

Regarding `C[C@H](NCc1ccc(OCc2cccc(F)c2)cc1)C(N)=O`, the AC50 in test [1] was 18.7 µM (active); in test [2], 4.69 µM (active); in test [3] it was 9.35 µM (active); in test [4], 14.8 µM (active).

Turning to `O=C(NNC(=O)c1ccc(CNS(=O)(=O)c2ccc(F)c(Cl)c2)cc1)c1ccccc1`, the molecule was classed as inactive in [1], in test [2], in test [3] and in test [4].

Consider `CN1[C@@H]2CC(OC(=O)[C@@H](CO)c3ccccc3)C[C@H]1[C@H]1O[C@H]12` (stereo partly drawn), for which the outcome in test [1], in [2], in test [3] and in [4] was inactive.

Consider `CCCCCNC(=O)N1CCC(CN(Cc2ccc(Cl)cc2)Cc2ccc([N+](=O)[O-])s2)C1` (stereo not drawn), for which the molecule was classed as inactive in test [1] and in [2]. The AC50 in [3] was 23.5 µM (active); in [5], 29.5 µM (active); in test [6] it was 23.5 µM (active).

As for `Cc1cnn(C)c1C(=O)Nc1cc(Nc2ccc3c(/C=C/c4ccccn4)n[nH]c3c2)ccc1F`, the AC50 was 13.2 µM (active) in test [1], 18.7 µM (active) in test [2], 14.8 µM (active) in [3] and 18.7 µM (active) in [4].

For `CCCCCCCCCCCCCC(=O)N[C@H](CO)[C@H](O)c1ccc([N+](=O)[O-])cc1`, the molecule was classed as inactive in [1]. Moreover, the AC50 in test [2] was 2.96 µM (active); in test [3], 4.69 µM (active); in [5] it was 18.6 µM (active). For the same molecule, the fold change in [8] (stronger effect = lower value, cell number ratio, induced over uninduced) is 0.96 (inactive); in test [8] (measured here: relative caspase fold change +Dox/-Dox), 0.781. The cell count amounted to 6010 in test [8] (measured here: total cells with miR-34 induction, stronger effect = lower value) and 6250 in test [8] (measured here: total cells without miR-34 induction).

Consider `C[C@]12CC[C@H](O)CC1=CCC1C2CC[C@]2(C)C(n3cnc4ccccc43)=CCC12` (stereo partly drawn), for which the call in test [1], in test [2], in [3] and in test [7] was inactive. Further, the AC50 in test [5] is 20.9 µM (active).

In general, inhibition refers to the relative decrease from the control value, in per cent. As for `CC(C)OC(=O)[C@H](C)N[P@](=O)(OC[C@H]1O[C@@H](n2ccc(=O)[nH]c2=O)[C@](C)(F)[C@@H]1O)Oc1ccccc1`, the call in test [1], in [2], in test [3], in [4] and in test [7] was inactive. Further, in [6], the AC50 was 2.63 µM (active). Moreover, the inhibition was -27.6% (inactive) in [9] (at 0.5 µM, stronger effect = higher value); -8.86% in test [9] (measured here: combination with BGB IC20, at 0.005 µM); -29.9% in test [9] (measured here: combination with BGB IC40, at 0.005 µM); -32.6% in [9] (setting [18]); -25.8% in test [9] (measured here: combination with cisplatin, at 0.5 µM, stronger effect = higher value); -29.3% in test [9] (measured here: combination with cisplatin, at 5 µM, stronger effect = higher value). In addition, the inhibition is -36.1% in test [10] (BGB combo, at 5 µM); -7.68% (inactive) in [10] (at 0.5 µM); -4.94% in [10] (cisplatin combo, at 5 µM); -9.88% in test [10] (setting [19]); 5.66% in [10] (setting [20]); -12.1% in test [10] (single agent, at 5 µM). Moreover, the inhibition in test [11] (BGB IC20 combo, at 0.005 µM) is -18%; in [11] (BGB IC40 combo, at 0.005 µM) it was -9.03%; in test [11] (BGB IC40 combo, at 0.05 µM), -19.6%; in test [11] (at 0.5 µM), -6.96% (inactive); in test [11] (cisplatin combo, at 0.05 µM) it was -25.8%; in [11] (cisplatin combo, at 0.5 µM), -2.19%. The inhibition in test [11] (cisplatin combo, at 5 µM) was -12.1%; in [11] (measured here: 5 uM single agent, at 5 µM), -20.9%; in test [12] (at 0.5 µM) it was -18.8% (inactive); in [12] (setting [18]), -16%; in test [12] (setting [21]), -13.4%; in test [12] (measured here: combination with cisplatin, at 5 µM) it was -6.21%. The inhibition is 14.1% (inactive) in test [13] (at 0.5 µM); 45.6% in [13] (measured here: with BGB IC20, at 0.5 µM); 9.23% in test [13] (measured here: with BGB IC20, at 5 µM); -3.56% in test [13] (measured here: with cisplatin IC20, at 0.5 µM); 2.16% in test [13] (measured here: with cisplatin IC20, at 5 µM); 7.57% in test [13] (single agent, at 5 µM). The inhibition in test [14] (at 0.5 µM) is -14.4% (inactive); in test [14] (measured here: BGB combination, at 0.5 µM), -6.51%; in test [14] (measured here: BGB combination, at 5 µM) it was -8.4%; in test [14] (measured here: cisplatin combination, at 0.5 µM), -26.3%; in test [14] (measured here: cisplatin combination, at 5 µM) it was -27.6%; in test [15] (at 0.5 µM), -5.65% (inactive). Also, the inhibition is -1.58% in test [15] (cisplatin combination, at 0.5 µM); -68.9% in test [15] (cisplatin combination, at 5 µM); -37.9% in test [15] (measured here: BGB IC40 combination 0.05 uM, at 0.05 µM); 12.2% in test [15] (single agent, at 5 µM); -12.6% (inactive) in test [16] (at 0.5 µM); -10.4% in [16] (cisplatin combo, at 5 µM). The inhibition is -14.6% in test [16] (measured here: BGB IC40 combination, at 0.05 µM); 5.31% in [16] (setting [21]); -3.36% in test [16] (single agent, at 5 µM); 22.4% (inactive) in [17] (at 0.5 µM); 2.82% in test [17] (setting [19]); 31.1% in test [17] (setting [20]). Further, the inhibition in test [17] (single agent, at 0.05 µM) was -4.05%; in test [17] (single agent, at 5 µM) it was -21.1%.
